Experimental data as given in PubChem BioAssay (EPA / NIEHS).
Active and inactive are the calls of the source. The calls were made as follows: active = hit-call score of the fitted dose curve at least 0.9, where 1 is the maximum; inactive = score below 0.9.

These molecules were tested on urokinase plasminogen activator (uPA), PLAU (gene 5328) (assay: BSK_BE3C_uPA: BioMAP Diversity Plus: BE3C Assay for urokinase plasminogen activator (uPA) Biomarker Activity (AID 2283038;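 as to outcome: uPA read one day after compound addition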)). Details: primary human bronchial epithelial cells; actives raise or lower the signal.
Protocol: BSK_BE3C is a cell-based, multiplexed-readout assay that uses bronchial epithelial cell, a human lung primary cell, with measurements taken at 24 hours after chemical dosing in a 96-well plate.BSK_BE3CA is an assay component measured in the BSK_BE3C assay. It measures uPA antibody related to regulation of gene expression using ELISA technology.Data from the assay component BSK_BE3CA was analyzed into 1 assay endpoint. This assay endpoint, BSK_BE3CA, was analyzed with bidirectional fitting relative to DMSO as the negative control and baseline of activity. Using a type of binding reporter, gain or loss-of-signal activity can be used to understand changes in the signaling as they relate to the gene PLAU. Furthermore, this assay endpoint can be referred to as a primary readout, because this assay has produced multiple assay endpoints where this one serves a signaling function. To generalize the intended target to other relatable targets, this assay endpoint is annotated to the protease intended target family, where the subfamily is serine protease.
The levels of cell surface (or secreted, indicated by the prefix "s") biomarker endpoints were measured by ELISA. Overt cytotoxicity to cells in confluent adherent cultures (all systems other than the BT system) was assessed by measuring total protein levels using sulforhodamine B (SRB) staining in parallel cultures at the time of biomarker measurements, indicated as SRB endpoints. For proliferation assays for adherent cell types, individual cell types are cultured at sub-confluence and relative cell numbers quantified by SRB staining at time points optimized for each system (48 h: 3C and CASM3C systems; 72 h: BT and HDF3CGF systems; 96 h: SAg system). SRB was performed by staining cells with 0.1% SRB after fixation with 10% TCA and reading wells at 560 nm.Viability and proliferation of PBMC (T cells) was quantified by Alamar Blue reduction for the SAg and BT systems. For PBMC viability (referred to as PBMC Cytotoxicity within the assay endpoint names), cells were plated (75,000/well in a 96-well plate) and then chemical samples added for 1 h before addition of activators, SEB and TSST-1 (20 ng/mL final concentration each). Cells were incubated for 90 h. Then, Alamar Blue (20 uL/well) (Invitrogen, Cat DAL1100) was added for 6 h, and the plates were read with a fluorescence microplate reader at 546/580 nm (excitation/emission). For PBMC proliferation, cells were plated and activated as above but incubated for only 16 h prior to addition of Alamar Blue. Plates were read after 6 h.
With `CN(C)C(=O)NC1(c2ccccc2)CCN(CCC[C@]2(c3ccc(Cl)c(Cl)c3)CCCN(C(=O)c3ccccc3)C2)CC1` the outcome was “inactive”. `O=[Si]=O` was tested, and the outcome was “inactive”. With `O=C(O)CC(O)(CC(=O)O)C(=O)O` the outcome was “inactive”. With `C=CCc1ccc(OC)c(OC)c1` the outcome was “inactive”. `O=NO` was tested, and the outcome was “inactive”. `N[C@@H](Cc1c[nH]c2ccccc12)C(=O)O` was tested, and the outcome was “inactive”. `CC(=O)S[C@H](C(=O)N[C@H]1Cc2ccccc2[C@H]2CCC[C@@H](C(=O)O)N2C1=O)C(C)C` was tested, and the outcome was “inactive”. With `CCCCCCCCCCCCCCCCO` the outcome was “inactive”. `NC1CCCCC1` was tested, and the outcome was “inactive”. In the case of `CCCC(=O)O`, the outcome was “inactive”. With `NCCOCCOCCN` the outcome was “inactive”. In the case of `C/C=C/C=C/C(=O)O`, the outcome was “inactive”. For `Nc1nc(=S)c2[nH]cnc2[nH]1`, the outcome was “inactive”. For `CS(=O)(=O)c1ccc([C@@H](C[C@H]2CCC(=O)C2)C(=O)Nc2cnccn2)cc1Cl`, the outcome was “inactive”. In the case of `C#CC(O)C(CC)CCCC` (stereo not given), the outcome was “inactive”. `CC(=O)O[C@]1(C(C)=O)CC[C@H]2[C@@H]3C=C(Cl)C4=CC(=O)[C@@H]5C[C@@H]5[C@]4(C)[C@H]3CC[C@@]21C` was tested, and the AC50 was 38.2 µM (active). For `CCCCCCC(CCCCCCCCCCC(=O)OCC(COC(C)=O)OC(C)=O)OC(C)=O` (stereo not given), the AC50 was 13.2 µM (active). `CC1(C)C(=O)NC(=O)N1CO` was tested, and the outcome was “inactive”. For `CCCCC(CC)COC(=O)CCCCCCCC(=O)OCC(CC)CCCC` (stereo not given), the outcome was “inactive”. `O=C(O)CN(CC(=O)O)CC(=O)O` was tested, and the outcome was “inactive”. For `Cc1cc(Cc2ccc(N)c(C)c2)ccc1N`, the outcome was “inactive”. `CCOCCOCCO` was tested, and the outcome was “inactive”. In the case of `CCC(C)N(C)C(=O)c1cc2ccccc2c(-c2ccccc2Cl)n1` (stereo not given), the outcome was “inactive”. In the case of `c1ccc2occc2c1`, the outcome was “inactive”. For `CC(=O)[C@@]1(O)CC[C@H]2[C@@H]3CCC4=CC(=O)CC[C@]4(C)[C@H]3CC[C@@]21C`, the outcome was “inactive”. In the case of `COC(=O)CCCC(=O)OC`, the outcome was “inactive”. With `Cc1cn([C@H]2C=C[C@@H](CO)O2)c(=O)[nH]c1=O` the outcome was “inactive”. With `OCC(CO)n1cnc(-c2ccc(F)cc2)c1-c1ccnc(Oc2ccccc2)n1` the AC50 was 3.97 µM (active). In the case of `O=C1OC(c2ccc(O)cc2)(c2ccc(O)cc2)c2ccccc21`, the outcome was “inactive”. `CC(C)COC(=O)CCCCC(=O)OCC(C)C` was tested, and the outcome was “inactive”. With `CCN(CC)CCOc1ccc(C(=C(Cl)c2ccccc2)c2ccccc2)cc1` the AC50 was 26 µM (active). In the case of `CCCCC(CC)CO` (stereo not given), the outcome was “inactive”. For `O=C(N[C@@H](c1ccccc1)[C@@H]1CCCCN1)c1cccc(C(F)(F)F)c1Cl`, the AC50 was 28.7 µM (active). In the case of `O=C(O)c1cccnc1`, the outcome was “inactive”. `COC(=O)CCC(=O)OC` was tested, and the outcome was “inactive”. `NC(=Nc1ccccc1)Nc1ccccc1` was tested, and the outcome was “inactive”. For `CO[C@@H]1COCC[C@@H]1N[C@@H]1CC[C@@](C(=O)N2CCc3ncc(C(F)(F)F)cc3C2)(C(C)C)C1`, the outcome was “inactive”. For `O=C1NC(=O)C(c2ccccc2)(c2ccccc2)N1`, the outcome was “inactive”. `NC=O` was tested, and the outcome was “inactive”. For `CC(=O)OCC(COC(C)=O)OC(C)=O`, the outcome was “inactive”.
